{"source": "the supplement of paper PMC12282887", "test_in_all_cases": "promoter activity interaction Z-score (Lux/OD deviation from empty-vector control); higher = stronger promoter induction by the compound", "key": {"[1]": {"tested_on": "E. coli BW25113 acrABp lux reporter", "summary_of_the_method": "(§1)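 E. coli BW25113 (wild type or marA, soxS or rob deletion) carrying low-copy luxCDABE promoter reporters grew in 40 µl LB Lennox in 384-well plates at 37°C. Each compound was tested at four 1:2 dilutions in biological duplicates. OD600 and luminescence were read every 30 min for 12 h. Areas were taken over 0–8 h (wild type) or 1–9 h (mutants), and wells below 10% of median growth area were removed. The score is the Z-transformed residual of growth-normalised luminescence fitted against the empty-vector control.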"}, "[2]": {"tested_on": "E. coli BW25113 micFp lux reporter", "summary_of_the_method": "as §1"}, "[3]": {"tested_on": "E. coli BW25113 ompFp lux reporter", "summary_of_the_method": "as §1"}, "[4]": {"tested_on": "E. coli BW25113 robp lux reporter", "summary_of_the_method": "as §1"}, "[5]": {"tested_on": "E. coli BW25113 soxSp lux reporter", "summary_of_the_method": "as §1"}, "[6]": {"tested_on": "E. coli BW25113 tolCp lux reporter", "summary_of_the_method": "as §1"}, "[7]": {"details": "0.25 µg/ml, genetic background: wild type"}, "[8]": {"details": "0.25 µg/ml, genetic background: ΔmarA"}, "[9]": {"details": "0.25 µg/ml, genetic background: Δrob"}, "[10]": {"details": "0.25 µg/ml, genetic background: ΔsoxS"}, "[11]": {"details": "0.5 µg/ml, genetic background: wild type"}, "[12]": {"details": "0.5 µg/ml, genetic background: ΔmarA"}, "[13]": {"details": "0.5 µg/ml, genetic background: Δrob"}, "[14]": {"details": "0.5 µg/ml, genetic background: ΔsoxS"}, "[15]": {"details": "1 µg/ml, genetic background: wild type"}, "[16]": {"details": "1 µg/ml, genetic background: ΔmarA"}, "[17]": {"details": "1 µg/ml, genetic background: Δrob"}, "[18]": {"details": "1 µg/ml, genetic background: ΔsoxS"}, "[19]": {"details": "2 µg/ml, genetic background: wild type"}, "[20]": {"details": "2 µg/ml, genetic background: ΔmarA"}, "[21]": {"details": "2 µg/ml, genetic background: Δrob"}, "[22]": {"details": "2 µg/ml, genetic background: ΔsoxS"}}, "note": "± gives the standard deviation of the averaged measurements.", "data": [{"molecule": "CC1(C)S[C@@H]2[C@H](NC(=O)[C@H](N)c3ccc(O)cc3)C(=O)N2[C@H]1C(=O)O", "note": "[Amoxicillin]", "values": [{"measurement": "promoter activity interaction Z-score", "setting": "[1]; [7]", "result": "-0.14 ± 0.051"}, {"measurement": "promoter activity interaction Z-score", "setting": "[1]; [8]", "result": "-0.253 ± 0.59"}, {"measurement": "promoter activity interaction Z-score", "setting": "[1]; [9]", "result": "-0.295 ± 0.22"}, {"measurement": "promoter activity interaction Z-score", "setting": "[1]; [10]", "result": "-0.0223 ± 0.27"}, {"measurement": "promoter activity interaction Z-score", "setting": "[1]; [11]", "result": "0.0232 ± 0.18"}, {"measurement": "promoter activity interaction Z-score", "setting": "[1]; [12]", "result": "0.274 ± 0.094"}, {"measurement": "promoter activity interaction Z-score", "setting": "[1]; [13]", "result": "-0.216 ± 0.0076"}, {"measurement": "promoter activity interaction Z-score", "setting": "[1]; [14]", "result": "-0.454 ± 0.18"}, {"measurement": "promoter activity interaction Z-score", "setting": "[1]; [15]", "result": "0.074 ± 0.092"}, {"measurement": "promoter activity interaction Z-score", "setting": "[1]; [16]", "result": "-0.334 ± 1.8"}, {"measurement": "promoter activity interaction Z-score", "setting": "[1]; [17]", "result": "-0.382 ± 0.033"}, {"measurement": "promoter activity interaction Z-score", "setting": "[1]; [18]", "result": "-0.0766 ± 0.0011"}, {"measurement": "promoter activity interaction Z-score", "setting": "[1]; [19]", "result": 2.15}, {"measurement": "promoter activity interaction Z-score", "setting": "[1]; [20]", "result": 0.388}, {"measurement": "promoter activity interaction Z-score", "setting": "[1]; [21]", "result": 0.134}, {"measurement": "promoter activity interaction Z-score", "setting": "[2]; [7]", "result": "0.256 ± 0.44"}, {"measurement": "promoter activity interaction Z-score", "setting": "[2]; [8]", "result": "-0.0861 ± 0.065"}, {"measurement": "promoter activity interaction Z-score", "setting": "[2]; [9]", "result": "0.0252 ± 0.083"}, {"measurement": "promoter activity interaction Z-score", "setting": "[2]; [10]", "result": "-0.211 ± 0.11"}, {"measurement": "promoter activity interaction Z-score", "setting": "[2]; [11]", "result": "0.278 ± 0.29"}, {"measurement": "promoter activity interaction Z-score", "setting": "[2]; [12]", "result": "-0.0538 ± 0.13"}, {"measurement": "promoter activity interaction Z-score", "setting": "[2]; [13]", "result": "0.0683 ± 0.17"}, {"measurement": "promoter activity interaction Z-score", "setting": "[2]; [14]", "result": "-0.261 ± 0.46"}, {"measurement": "promoter activity interaction Z-score", "setting": "[2]; [15]", "result": "0.0789 ± 0.095"}, {"measurement": "promoter activity interaction Z-score", "setting": "[2]; [16]", "result": "-0.0503 ± 0.00046"}, {"measurement": "promoter activity interaction Z-score", "setting": "[2]; [17]", "result": "0.0923 ± 0.071"}, {"measurement": "promoter activity interaction Z-score", "setting": "[2]; [18]", "result": "-0.05 ± 0.078"}, {"measurement": "promoter activity interaction Z-score", "setting": "[2]; [19]", "result": "1.75 ± 2.8"}, {"measurement": "promoter activity interaction Z-score", "setting": "[2]; [20]", "result": "-0.285 ± 0.003"}, {"measurement": "promoter activity interaction Z-score", "setting": "[2]; [21]", "result": "-0.0252 ± 0.1"}, {"measurement": "promoter activity interaction Z-score", "setting": "[2]; [22]", "result": "-0.185 ± 0.25"}, {"measurement": "promoter activity interaction Z-score", "setting": "[3]; [7]", "result": "0.146 ± 0.14"}, {"measurement": "promoter activity interaction Z-score", "setting": "[3]; [8]", "result": "-0.696 ± 0.38"}, {"measurement": "promoter activity interaction Z-score", "setting": "[3]; [9]", "result": "-0.183 ± 0.067"}, {"measurement": "promoter activity interaction Z-score", "setting": "[3]; [10]", "result": "-0.811 ± 0.064"}, {"measurement": "promoter activity interaction Z-score", "setting": "[3]; [11]", "result": "0.133 ± 0.13"}, {"measurement": "promoter activity interaction Z-score", "setting": "[3]; [12]", "result": "-0.265 ± 0.34"}, {"measurement": "promoter activity interaction Z-score", "setting": "[3]; [13]", "result": "-0.637 ± 0.024"}, {"measurement": "promoter activity interaction Z-score", "setting": "[3]; [14]", "result": "-0.837 ± 0.48"}, {"measurement": "promoter activity interaction Z-score", "setting": "[3]; [15]", "result": "-0.523 ± 0.21"}, {"measurement": "promoter activity interaction Z-score", "setting": "[3]; [16]", "result": "-0.753 ± 0.13"}, {"measurement": "promoter activity interaction Z-score", "setting": "[3]; [17]", "result": "-0.725 ± 0.24"}, {"measurement": "promoter activity interaction Z-score", "setting": "[3]; [18]", "result": "-0.869 ± 0.041"}, {"measurement": "promoter activity interaction Z-score", "setting": "[3]; [20]", "result": -1.92}, {"measurement": "promoter activity interaction Z-score", "setting": "[4]; [7]", "result": "0.459 ± 0.29"}, {"measurement": "promoter activity interaction Z-score", "setting": "[4]; [8]", "result": "-0.028 ± 0.04"}, {"measurement": "promoter activity interaction Z-score", "setting": "[4]; [9]", "result": "-0.226 ± 0.034"}, {"measurement": "promoter activity interaction Z-score", "setting": "[4]; [10]", "result": "-0.349 ± 0.75"}, {"measurement": "promoter activity interaction Z-score", "setting": "[4]; [11]", "result": "0.699 ± 0.03"}, {"measurement": "promoter activity interaction Z-score", "setting": "[4]; [12]", "result": "-0.354 ± 0.23"}, {"measurement": "promoter activity interaction Z-score", "setting": "[4]; [13]", "result": "0.168 ± 0.52"}, {"measurement": "promoter activity interaction Z-score", "setting": "[4]; [14]", "result": "-0.698 ± 0.12"}, {"measurement": "promoter activity interaction Z-score", "setting": "[4]; [15]", "result": "-0.0437 ± 0.14"}, {"measurement": "promoter activity interaction Z-score", "setting": "[4]; [16]", "result": "-0.0839 ± 0.86"}, {"measurement": "promoter activity interaction Z-score", "setting": "[4]; [17]", "result": "0.396 ± 1.2"}, {"measurement": "promoter activity interaction Z-score", "setting": "[4]; [18]", "result": "-1.05 ± 0.49"}, {"measurement": "promoter activity interaction Z-score", "setting": "[4]; [19]", "result": -1.64}, {"measurement": "promoter activity interaction Z-score", "setting": "[4]; [20]", "result": 0.17}, {"measurement": "promoter activity interaction Z-score", "setting": "[5]; [7]", "result": "0.174 ± 0.46"}, {"measurement": "promoter activity interaction Z-score", "setting": "[5]; [8]", "result": "-0.165 ± 0.13"}, {"measurement": "promoter activity interaction Z-score", "setting": "[5]; [9]", "result": "0.236 ± 0.24"}, {"measurement": "promoter activity interaction Z-score", "setting": "[5]; [10]", "result": "-0.199 ± 0.15"}, {"measurement": "promoter activity interaction Z-score", "setting": "[5]; [11]", "result": "0.319 ± 0.15"}, {"measurement": "promoter activity interaction Z-score", "setting": "[5]; [12]", "result": "-0.00956 ± 0.1"}, {"measurement": "promoter activity interaction Z-score", "setting": "[5]; [13]", "result": "0.0715 ± 0.076"}, {"measurement": "promoter activity interaction Z-score", "setting": "[5]; [14]", "result": "-0.424 ± 0.15"}, {"measurement": "promoter activity interaction Z-score", "setting": "[5]; [15]", "result": "0.0777 ± 0.017"}, {"measurement": "promoter activity interaction Z-score", "setting": "[5]; [16]", "result": "-0.259 ± 0.12"}, {"measurement": "promoter activity interaction Z-score", "setting": "[5]; [17]", "result": "0.156 ± 0.14"}, {"measurement": "promoter activity interaction Z-score", "setting": "[5]; [18]", "result": "-0.361 ± 0.23"}, {"measurement": "promoter activity interaction Z-score", "setting": "[5]; [19]", "result": "0.325 ± 0.57"}, {"measurement": "promoter activity interaction Z-score", "setting": "[5]; [20]", "result": "-0.389 ± 0.55"}, {"measurement": "promoter activity interaction Z-score", "setting": "[5]; [21]", "result": "0.0112 ± 0.1"}, {"measurement": "promoter activity interaction Z-score", "setting": "[5]; [22]", "result": "0.999 ± 0.21"}, {"measurement": "promoter activity interaction Z-score", "setting": "[6]; [7]", "result": "0.312 ± 0.33"}, {"measurement": "promoter activity interaction Z-score", "setting": "[6]; [8]", "result": "-0.1 ± 0.033"}, {"measurement": "promoter activity interaction Z-score", "setting": "[6]; [9]", "result": "0.375 ± 1"}, {"measurement": "promoter activity interaction Z-score", "setting": "[6]; [10]", "result": "-0.105 ± 0.3"}, {"measurement": "promoter activity interaction Z-score", "setting": "[6]; [11]", "result": "0.531 ± 0.051"}, {"measurement": "promoter activity interaction Z-score", "setting": "[6]; [12]", "result": "0.00734 ± 0.28"}, {"measurement": "promoter activity interaction Z-score", "setting": "[6]; [13]", "result": "0.919 ± 0.041"}, {"measurement": "promoter activity interaction Z-score", "setting": "[6]; [14]", "result": "-0.655 ± 0.93"}, {"measurement": "promoter activity interaction Z-score", "setting": "[6]; [15]", "result": "0.148 ± 0.45"}, {"measurement": "promoter activity interaction Z-score", "setting": "[6]; [16]", "result": "-0.404 ± 0.22"}, {"measurement": "promoter activity interaction Z-score", "setting": "[6]; [17]", "result": "0.949 ± 0.14"}, {"measurement": "promoter activity interaction Z-score", "setting": "[6]; [18]", "result": "-0.0133 ± 0.46"}, {"measurement": "promoter activity interaction Z-score", "setting": "[6]; [19]", "result": "0.917 ± 0.13"}, {"measurement": "promoter activity interaction Z-score", "setting": "[6]; [20]", "result": "-0.67 ± 0.039"}, {"measurement": "promoter activity interaction Z-score", "setting": "[6]; [21]", "result": "0.283 ± 0.8"}, {"measurement": "promoter activity interaction Z-score", "setting": "[6]; [22]", "result": "-0.752 ± 0.58"}]}]}
